# Bm FixLJ act: B. multivorans fixK reporter activation | z-score (test concentration not listed) | B. multivorans fixK-promoter GFP reporter, 18 h; active compounds read high | actives 0.3% (n = 29,000);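 active = replicate mean overnight rise in green fluorescent reporter signal, 3 or more SD over negative controls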
# * marks the source's active call; other numbers are inactive results. This is one part of a sample in which hits are shown more often than they occur.
SMILES,Bm FixLJ act
COc1cccc(-c2cn[nH]c2C2CCN(C(=O)C3CCNC3)CC2)c1 (stereo not given),0.07
O=C(NC(c1ccc2c(c1)CCO2)C1CC(O)C1)c1cc(O)ccc1F (stereo not given),-0.05
COc1ccc(C(=O)Nc2cc(-c3nc4ccccc4s3)ccc2OC)cc1,0.46
CCOC(=O)c1cccc(-n2nnc3c(sc4nc(C)c(Br)c(C)c43)c2=O)c1,-1.2
O=C(Cn1ncc2c3ccccc3n(Cc3ccc(F)cc3)c2c1=O)NC1CCCCCC1,-2.4
Cc1cccc(N2CCN(S(=O)(=O)c3cc(Cl)ccc3Cl)CC2)c1C,0.22
CCOC(=O)COc1ccc(C2C(C(=O)OC)=C(C)NC3=C2C(=O)c2ccccc23)cc1Cl (stereo not given),4.1*
COc1ccc2nc(NS(=O)(=O)c3ccc(C)cc3)c(Nc3cc(Cl)ccc3OC)nc2c1,-4.1
Cc1ccc(C)c(Cn2c3ccccc3c3cnn(CC(=O)NCCC4=CCCCC4)c(=O)c32)c1,-0.36
CCOC(=O)c1cc2c(=O)n3ccccc3nc2n(C(C)C)c1=NC(=O)c1cc2ccccc2o1,-1.1
Cc1nc2cc(OCc3nc(C(=O)N(C)CC4CCCO4)co3)ccc2s1 (stereo not given),-2.6
CN1CCN(C(=O)Cn2ncc3c4ccccc4n(Cc4ccc(Cl)cc4)c3c2=O)CC1,1.2
Cn1c2ccccc2c2cnn(CC(=O)NCc3ccc(Cl)cc3)c(=O)c21,-1.9
N#Cc1ccnc(N2CCCC(c3[nH]ncc3Cc3ccccc3)C2)c1 (stereo not given),-0.47
CC(CCc1ccccc1)NC(=O)Cn1ncc2c3ccccc3n(Cc3cccc(Cl)c3)c2c1=O (stereo not given),26*
Cc1ccc(Nc2c(-c3ccc(Br)o3)nc3ccccn23)cc1,-1
COc1ccc(OC)c(NC(=O)Cn2c(=O)n(-c3ccc(Cl)cc3)c(=O)c3c(C)c(C)sc32)c1,1
C#CCOc1ccc(C2C(C(=O)OC)=C(C)NC3=C2C(=O)c2ccccc23)cc1OCC (stereo not given),3.7*
Cc1nn2c(NCc3nn[nH]n3)cc(-c3ccccc3)nc2c1C,-0.85
COc1cc(Cl)c(C)cc1Nc1nc2ccccc2nc1NS(=O)(=O)c1ccccc1,3.4*
COc1ccccc1NC(=O)c1sc(-c2ccc(Cl)cc2)cc1N,4.2*
CN(C)c1nc(-c2cccnc2)nc2c1CCN(C(=O)CCO)C2,0.3
Cc1ccc(NC(CNS(=O)(=O)c2ccc(Cl)cc2)c2ccccc2)cc1 (stereo not given),-0.49
Nc1c(C(=O)Nc2ccc(Cl)cc2F)sc2nc(-c3cccs3)ccc12,8.7*
CC(C)c1ccc(/C=C(\C#N)c2nc(-c3ccc(O)cc3)cs2)cc1,8.4*
SMILES,Bm FixLJ act
O=C(c1cccc(O)c1)N1CC2OC(=O)N(CCCN3CCOCC3)C2C1 (stereo not given),-0.04
O=C(Cn1ncc2c3ccccc3n(Cc3cccc(Cl)c3)c2c1=O)NCc1cccs1,11*
O=C(O)c1ccc(NCc2nc3ccccc3n2CCOc2ccccc2Cl)cc1,0.09
Fc1ccc(NCc2nc3ccccc3n2CCOc2ccccc2Cl)cc1,3.3*
CCC(NS(=O)(=O)c1cc(-c2cc(C)[nH]n2)sc1C)c1cccnc1 (stereo not given),-0.49
Cc1ccc2nc(-c3c[nH]c4ccccc34)c(Nc3ccccc3C)n2c1,-0.83
Cc1nc(C(C)C)sc1C(=O)NC1COCC1Cc1ccncc1 (stereo not given),-1.1
COc1ccccc1CNC(=O)CCc1c(C)c2ccc(OC)c(C)c2oc1=O,-1.9
Cc1cccc(OC(C)(C)C(=O)N2CCC3OCc4cnnn4C3C2)c1 (stereo not given),-0.25
CC(C)c1nccc(C(=O)NCCc2nc3ccccc3o2)n1,-0.77
CCCN1CCN(C(=O)c2nc(C)oc2C)C2CS(=O)(=O)CC21 (stereo not given),-2.6
COc1ccc(/C=C(/C#N)c2nc(-c3ccc(Br)cc3)cs2)cc1,-1.2
CCOc1ccc(NC(=O)NC2CS(=O)(=O)CC2O)cc1-n1cccc1 (stereo not given),-0.35
O=C(Nc1c(C(=O)c2ccccc2)oc2ccccc12)c1cc(=O)c2ccccc2o1,-1.6
COc1ccccc1CNC(=O)CCc1c(C)c2cc3c(C)c(C)oc3cc2oc1=O,3.5*
O=C(CCN1CCC(Oc2ncccn2)CC1)Nc1nccs1,-0.67
Cc1ccc(Nc2c(-c3c[nH]c4ccccc34)nc3ccccn23)cc1,4.6*
COc1ccc(S(=O)(=O)N2CCN(c3cccc(C)c3C)CC2)c2ccccc12,-0.15
COCC(C)NC(=O)C1CCN(C(=O)c2cnc3ccccn3c2=O)CC1 (stereo not given),-1.6
COC1CN(c2nnc(-c3ccccc3)s2)CC1Cc1cc(C)no1 (stereo not given),-0.31
CCCCN(CC)CCCNC(=O)Cn1ncc2c3ccccc3n(Cc3ccccc3F)c2c1=O,-1.6
COc1cc(OC)c(NC2=C(c3ccc(C(F)(F)F)cc3)C(=O)c3ccccc32)cc1Cl,-0.77
O=C(Cn1ncc2c3ccccc3n(Cc3cccc(Cl)c3)c2c1=O)N1CCCCCC1,8.7*
CCn1c(Cn2cccn2)nnc1C1CCN(CCN2CCCC2=O)CC1,0.6
Cc1cc(C)c(Cn2c3ccccc3c3cnn(CC(=O)NC4CCCCCC4)c(=O)c32)c(C)c1,1.5
SMILES,Bm FixLJ act
Cc1ccc(CN(C)C(=O)c2sccc2S(N)(=O)=O)o1,0.89
CC(C)NC(=O)Cn1ncn2c(cc3cc(F)ccc32)c1=O,-1.1
CN(Cc1ccccc1)C(=O)CSc1c2c(nc3ccc(Cl)cc13)CCCC2,0.91
Cc1ccccc1C(=O)Nc1cccc(OCc2cc(=O)n3c(C)csc3n2)c1,-0.23
COCc1noc(CNC(=O)CN(C)Cc2ccncc2)n1,-0.61
Cc1cc(C)c(Cn2c3ccccc3c3cnn(CC(=O)NCc4cccs4)c(=O)c32)c(C)c1,-0.87
CCCCCn1c(=N)c(S(=O)(=O)c2ccc(C)cc2)cc2c(=O)n3cc(C)ccc3nc21,-1.4
Brc1ccc(-n2nc(-c3ccccc3)c3cnc4cc5c(cc4c32)OCO5)cc1,1
N#C/C(=C\c1ccc(-c2ccc(F)cc2F)o1)c1nc2ccccc2[nH]1,14*
Cc1ccc2nc(Nc3cccc(Cl)c3C)c(-n3nc(C)cc3C)nc2c1,0.62
Cc1cc(/C=C/c2ccc3cc(N(C)C)ccc3[n+]2C)c(C)n1-c1ccccc1,4*
CCOc1ccc(NC(=O)CC2C(=O)N(c3cccc(C)c3)C(=O)N2CCC2=CCCCC2)cc1 (stereo not given),3*
Cc1noc2nc(C3CC3)cc(C(=O)N(C)CCc3noc(C(C)C)n3)c12,0.04
COc1ccc(C2=C(Nc3ccc(C)c(C)c3)c3ccccc3C2=O)cc1,-1.9
Nc1c(C(=O)Nc2ccc(F)c(F)c2)sc2nc(-c3ccncc3)ccc12,-0.61
O=C1C(O)=C(O)C(=O)C(O)=C1O,7.4*
Cc1cc(NC(=O)C2CCCN(S(=O)(=O)c3ccc(Br)s3)C2)ccc1Br (stereo not given),-1.1
Cc1nc(-c2cccnc2)ncc1C(=O)N1CC(CO)C(CN2CCCCC2)C1 (stereo not given),0.08
Cc1cc(C)n(Cc2cccc(C(=O)NC(C)CN3CCc4ccccc4C3)c2)n1 (stereo not given),0.11
N#C/C(=C\c1ccc(Cl)cc1)c1nc2ccccc2[nH]1,0.71
O=C(Nc1ccccc1)c1cc2n(n1)CCN(C(=O)CCn1cnnn1)C2,0.34
